Experimental data taken from PubChem BioAssay AID1259421 (Broad Institute, 2018).
“And” between values parts separate entries of the source, which are not always exact repeats. Equal values may be shown once. The whole screen tested about 6,400 compounds, of which about 610 (9.5%) were called active. Rule as the data show it: active = activity change below about -70%; inconclusive = no clear call, values can overlap the other calls; inactive = above that. The list comes from a sample in which actives are over-represented; it also holds similar structures and randomly drawn compounds. More than one record can exist for a structure, and the calls need not agree.

Experiment: Toxoplasma gondii ME49Luc growth in HeLa cells, luciferase, no IFN-y, primary screen (AID 1259421)
Conditions: T. gondii ME49Luc in HeLa, 72 h, stronger effect = lower value, concentration not given here

Row | Compound | activity change, negative = inhibition
1 | CN1C(C(=O)Nc2ccccn2)C(=O)c2ccccc2S1(=O)=O (stereo unspecified) | 35.3% (inactive) and 14.6% (inactive)
2 | Nc1nccc2c1ncn2[C@@H]1C=C(CO)[C@@H](O)[C@H]1O | -74.6% (active) and -68.5% (inactive)
3 | CCC(=O)N1CCN(c2ccc(-n3c(=O)ccc4cnc5ccc(-c6cnc7ccccc7c6)cc5c43)cc2C(F)(F)F)CC1 | -56% (inactive)
4 | c1ccc(Cn2c(N3CCNCC3)nc3ccccc32)cc1 | 6.11% (inactive)
5 | N#Cc1ccncn1 | 17.2% (inactive)
6 | O=c1cc(-c2ccc(O)cc2)oc2ccc(O)cc12 | -46.2% (inactive)
7 | CCN(CC)CCCCC1CCN(CC(=O)N2c3ccccc3C(=O)Nc3cccnc32)CC1 | 11.7% (inactive) and 11.5% (inactive)
8 | Cc1ccc(C(=O)N(CCCN)[C@@H](c2nc3cc(Cl)ccc3c(=O)n2Cc2ccccc2)C(C)C)cc1 | -72.6% (active)
9 | C=CC(=O)Nc1cccc(Nc2nc(Nc3ccc(NC4CN(CCF)C4)cc3OC)ncc2C(F)(F)F)c1 | -9.1% (inactive)
10 | COc1c(C)c2c(c(O)c1C/C=C(\C)CCC(=O)OCCN1CCOCC1)C(=O)OC2 | -75.2% (active) and -92% (active)
11 | C[C@]12C=CC(=O)C=C1CCC1C2[C@@H](O)C[C@@]2(C)C1CC[C@]2(O)C(=O)COC(=O)CCC(=O)O (stereo partly specified) | -10.6% (inactive) and -6.45% (inactive)
12 | COc1ccc(C(=O)/C=C/c2ccccc2)cc1 | 157% (inactive)
13 | C/C(=C(/CCO)SSCC1CCCO1)N(C=O)Cc1cnc(C)nc1N (stereo unspecified) | 15% (inactive)
14 | C=CC(C)(C)c1[nH]c2ccccc2c1C1C(=O)C(=O)C(c2c[nH]c3c(CC=C(C)C)cccc23)C(=O)C1=O (stereo unspecified) | 6.09% (inactive)
15 | NC(CC(=O)Nc1ccc(Oc2cc(F)c(F)cc2Br)cc1)C(=O)O (stereo unspecified) | 0.0757% (inactive)
16 | CC[C@H](C)[C@H](NC(=O)[C@H](Cc1ccc(O)cc1)NC(=O)[C@@H](NC(=O)[C@H](CCCN=C(N)N)NC(=O)[C@@H](N)CC(=O)O)C(C)C)C(=O)N[C@@H](Cc1cnc[nH]1)C(=O)N1CCC[C@H]1C(=O)O | 8.39% (inactive)
17 | CN(C)Cc1ccc(-c2nc3cccc4c3n2CCNC4=O)cc1 | 4.67% (inactive)
18 | CCN(CC)CCC(=O)N1c2ccccc2Sc2ccc(Cl)cc21 | 17.9% (inactive)
19 | C[C@H]1OC(O)[C@H](O)[C@H](O)[C@H]1O (stereo partly specified) | -0.633% (inactive)
20 | CC#CCOC(=O)c1c(C)nc2sc3c(c2c1N)CCC(O)C3 (stereo unspecified) | 49.7% (inactive) and 66.7% (inactive)
21 | CN1C(=O)C(F)=C[C@]2(C)[C@H]3CC[C@]4(C)[C@@H](C(=O)NCc5nc6ncccc6[nH]5)CC[C@H]4[C@@H]3CC[C@@H]12 | -1.27% (inactive)

Row | Compound | activity change, negative = inhibition
22 | CC(=O)Nc1ccc(C(=O)Nc2ccccc2N)cc1 | 31.2% (inactive) and 45.5% (inactive)
23 | COCCCOc1ccnc(CS(=O)c2nc3ccccc3[nH]2)c1C (stereo unspecified) | 106% (inactive) and 41.3% (inactive)
24 | Cc1cnc(NC(=O)C2C(=O)c3ccccc3S(=O)(=O)N2C)s1 (stereo unspecified) | 17.6% (inactive) and 14.2% (inactive)
25 | O=c1c2ccccc2nc2n1CCc1c-2[nH]c2ccccc12 | 249% (inactive)
26 | CCc1c2c(nc3ccc(O)cc13)-c1cc3c(c(=O)n1C2)COC(=O)[C@]3(O)CC | -93.3% (active)
27 | C[C@H]1[C@H](C)CC[C@]2(C(=O)O)CC[C@]3(C)C(=CCC4[C@@]5(C)C[C@@H](O)[C@H](O)[C@@](C)(CO)C5CC[C@]43C)[C@H]12 (stereo partly specified) | 14.3% (inactive)
28 | COCc1c(C(C)C)nc(C(C)C)c(/C=C/[C@@H](O)C[C@@H](O)CC(=O)O)c1-c1ccc(F)cc1 | -88.4% (active)
29 | OCc1c[nH]c2ccccc12 | 2.87% (inactive) and 57.8% (inactive)
30 | Cc1cc(O)cc(=O)o1 | 2.59% (inactive)
31 | COc1cc(Nc2ncc(F)c(Nc3ccc4c(n3)NC(=O)C(C)(C)O4)n2)cc(OC)c1OC | -51.7% (inactive) and -21% (inactive)
32 | Cn1c(=O)c2c(ncn2CCOC(=O)C(C)(C)Oc2ccc(Cl)cc2)n(C)c1=O | 7.49% (inactive)
33 | COc1ccc(-c2coc3c(O)c(O)c(OC)cc3c2=O)cc1 | 77.9% (inactive)
34 | COc1ccc(NC(=O)c2ccc(-c3ccc(-c4noc(C)n4)cc3C)cc2)cc1OCCN(C)C | -53.8% (inactive) and -87.8% (active)
35 | Nc1ncnc2c1ncn2[C@@H]1O[C@H](CO)[C@@H](O)[C@H]1O | 6.4% (inactive)
36 | CSCC[C@H](NC(=O)[C@@H](N)Cc1c[nH]c2ccccc12)C(=O)N[C@@H](CC(=O)O)C(=O)N[C@@H](Cc1ccccc1)C(N)=O | 17% (inactive)
37 | O=C1CSC(=O)N1 | 20.7% (inactive)
38 | COc1cc2ncc(-c3ccccc3)nc2cc1OC | -82.6% (active)
39 | C=CCNC1=C2C[C@@H](C)C[C@H](OC)[C@H](O)[C@@H](C)/C=C(\C)[C@H](OC(N)=O)[C@@H](OC)/C=C\C=C(/C)C(=O)NC(=CC1=O)C2=O | -56% (inactive)
40 | Cc1ccccc1N=Nc1ccc(NC(=O)c2ccnn2C)c(C)c1 | -4.39% (inactive)
41 | N#CC[C@@H](C1CCCC1)n1cc(-c2ncnc3[nH]ccc23)cn1 | 1.99% (inactive)
42 | C#C[C@]1(O)CC[C@H]2[C@@H]3CCC4=CC(=O)CC[C@@H]4[C@H]3CC[C@@]21CC | -67.7% (inactive)

Row | Compound | activity change, negative = inhibition
43 | C#C[C@]1(OC(C)=O)CCC2C3CCC4=CC(=O)CC[C@@H]4C3CC[C@@]21C (stereo partly specified) | -79.9% (active) and -90.3% (active)
44 | O=C(O)c1cc(O)c2c(c1)C(=O)c1cccc(O)c1C2=O | 18.1% (inactive)
45 | N#C/C(=C(\N)Sc1ccc(N)cc1)c1ccccc1C(F)(F)F | 9.63% (inactive)
46 | CCCCCCCCc1ccc(CCC(N)(CO)CO)cc1 | -79.3% (active) and -52.1% (inactive)
47 | CCCCCCCCN1C(=O)C(C(C)=O)=C(C)C1(C)O (stereo unspecified) | 12.4% (inactive)
48 | O=C(O)CC(S)C(=O)O (stereo unspecified) | 11.1% (inactive)
49 | CC(Cc1ccccc1)(NC(=O)CN)c1ccccc1 (stereo unspecified) | -47.2% (inactive) and 8.98% (inactive)
50 | CC(C)=CCC[C@](C)(O)[C@H]1CC[C@]2(C)[C@@H]1[C@H](O)C[C@@H]1[C@@]3(C)CC[C@H](O)C(C)(C)[C@@H]3[C@@H](O)C[C@]12C | 8.14% (inactive)
51 | C=CCN1CCc2nc(N)sc2CC1 | 0.82% (inactive)
52 | c1ccc(C(NCc2cccnc2)(c2ccccc2)c2ccccc2)cc1 | 3.97% (inactive) and 35.4% (inactive)
53 | Cc1[nH]c2ccccc2c1CCNC(=O)c1cccs1 | 9.58% (inactive)
54 | c1ccc(-c2n[nH]c3c2oc2ccccc23)cc1 | 129% (inactive) and 2.12% (inactive)
55 | c1ccc(-c2ccc(C(c3ccccc3)n3ccnc3)cc2)cc1 (stereo unspecified) | -68.3% (inactive) and -81.5% (active)
56 | Clc1ccc(CSC(Cn2ccnc2)c2ccc(Cl)cc2Cl)cc1 (stereo unspecified) | -80.3% (active) and -86.4% (active)
57 | CO[C@@H]1[C@H](N(C)C(=O)c2ccccc2)C[C@H]2O[C@]1(C)n1c3ccccc3c3c4c(c5c6ccccc6n2c5c31)C(=O)NC4 | -86.8% (active)
58 | CC(C)c1ccc(C(=O)NCCOc2ccc(C(=O)O)cc2)cc1 | 52.4% (inactive)
59 | CC(C)(C)NCC(O)COc1ccc(NC(=O)NC2CCCCC2)cc1 (stereo unspecified) | 3.16% (inactive)
60 | CC(NC(=O)CCc1nc2ccccc2c(=O)[nH]1)c1ccccc1 (stereo unspecified) | 4.68% (inactive)
61 | Cc1cccc(C2CN(C)CCc3c2cc(O)c(O)c3Cl)c1 (stereo unspecified) | -3.35% (inactive)
62 | O[C@H]([C@H](O)[C@@H]1CO1)[C@H]1CO1 | 5.39% (inactive)
63 | CC[C@H](CO)Nc1nc(Nc2cccc(-c3ccccn3)c2)c2ncn(C(C)C)c2n1 | -72.2% (active)

Row | Compound | activity change, negative = inhibition
64 | COc1cc(C)c2c(c1C=O)Oc1c(c(C)c(O)c3c1C(O)OC3=O)OC2=O (stereo unspecified) | -5.42% (inactive)
65 | CC(C)(Oc1ccc(Cl)cc1)C(=O)N1CSCC1C(=O)O (stereo unspecified) | 19% (inactive)
66 | C=CC(=O)Nc1ccc2ncnc(Nc3cccc(Br)c3)c2c1 | -18.1% (inactive)
67 | CCCCCCCC/C=C/CCCCCCCC(=O)NCCO | -10.5% (inactive)
68 | COc1cc2c(cc1OC)C(=O)OC2 | -0.409% (inactive)
69 | C=C1C(=O)O[C@H]2[C@H]1CC/C(C)=C\CC[C@@]1(C)O[C@@H]21 | 7.41% (inactive)
70 | C=CC(C)(O)CC[C@@H]1[C@@]2(C)CCCC(C)(C)C2CC[C@@]1(C)O (stereo partly specified) | 13.1% (inactive)
71 | CC1(COc2ccc3c(c2)ncn3-c2ccc3cccc(N4CCC(N)CC4)c3n2)COC1 | -73.4% (active)
72 | Cc1cccc(C)c1NC(=O)/N=C1/CCCN1C | 6.63% (inactive)
73 | C=CC(=O)N1CCC[C@@H](n2nc(-c3ccc(Oc4ccccc4)cc3)c3c(N)ncnc32)C1 | -76.1% (active)
74 | C[N+]1(C)[C@@H]2CC(OC(=O)C(O)(c3cccs3)c3cccs3)C[C@H]1[C@@H]1O[C@@H]12 (stereo partly specified) | 13.9% (inactive)
75 | C1CCN2C[C@@H]3C[C@H](CN4CCCC[C@@H]34)[C@H]2C1 | 13.5% (inactive)
76 | CC1(O)C(O)C(CO)OC1n1cnc2c(NC3CCCC3)nc(Cl)nc21 (stereo unspecified) | 13.4% (inactive)
77 | O=C(NCCCl)N(CCCl)[NH2+][O-] | -12% (inactive)
78 | CC(=O)O[C@H]1Cc2ccccc2N(C(N)=O)c2ccccc21 | 8.82% (inactive)
79 | COc1cc(F)c(C(C)C)cc1-c1ccc(C(F)(F)F)cc1CN1C(=O)O[C@H](c2cc(C(F)(F)F)cc(C(F)(F)F)c2)[C@H]1C | 13.2% (inactive)
80 | CN1CCN(C2CCN(C(=O)Nc3cc(Oc4ccc(NC(=O)C5(C(=O)Nc6ccc(F)cc6)CC5)c(F)c4)ccn3)CC2)CC1 | -66.6% (inactive)
81 | O=C(Nc1ccccc1-c1cn2c(CN3CCNCC3)csc2n1)c1cnc2ccccc2n1 | -11.3% (inactive)
